# PubChem BioAssay AID504660 (National Center for Advancing Translational Sciences (NCATS), 2011)
# Screen size: about 360,000 compounds; about 3,700 (1%) were called active. No stated cut-off is given here; in the data, active means activation above about 30%; inactive means the rest. The list comes from a sample in which actives are over-represented; it also holds similar structures and randomly drawn compounds.
# Molecular target: D(1A) dopamine receptor (Homo sapiens) (UniProt P21728)
# Assay: Allosteric Agonists of the Human D1 Dopamine Receptor: qHTS; further: 0% is about no effect
# Conditions: HEK293 T-REx D1 cells, calcium flux, agonist mode; at 2 µM; stronger effect = higher value
# In short: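 Tetracycline-induced HEK293 TREx D1 cells, force-coupled to calcium signalling, were dye-loaded with a no-wash calcium kit. Compound was pin-added after a 10 s baseline. Fluorescence was read kinetically at 1 cycle/s for 180 s, with calcium rises flagged as agonism.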
# D(1A) dopamine receptor (Homo sapiens), sequence (P21728 whole entry, looked up): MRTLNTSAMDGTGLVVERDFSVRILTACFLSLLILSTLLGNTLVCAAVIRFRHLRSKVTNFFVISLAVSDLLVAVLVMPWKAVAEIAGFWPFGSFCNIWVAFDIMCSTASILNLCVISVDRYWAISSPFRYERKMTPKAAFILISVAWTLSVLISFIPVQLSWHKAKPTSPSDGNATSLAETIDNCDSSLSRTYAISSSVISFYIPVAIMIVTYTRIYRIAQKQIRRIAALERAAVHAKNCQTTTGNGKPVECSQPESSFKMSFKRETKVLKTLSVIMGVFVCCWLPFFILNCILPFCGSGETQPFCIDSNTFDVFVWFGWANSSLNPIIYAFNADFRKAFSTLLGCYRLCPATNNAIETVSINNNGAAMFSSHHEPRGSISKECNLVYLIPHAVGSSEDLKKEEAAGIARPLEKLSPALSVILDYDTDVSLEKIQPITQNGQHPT
row,SMILES,activation
1,CC(=O)Nc1cc(C(=O)NCc2ccc(F)cc2)ccc1Sc1ccc(F)cc1,-2.57% (inactive)
2,O=C(NCc1ccc2c(c1)CCN2C(=O)c1ccccc1)Nc1cc(F)ccc1F,2.32% (inactive)
3,COc1cccc(C(=O)NNC(=O)/C=C/c2ccccc2)c1,1.13% (inactive)
4,CCOc1ccc(NC(=O)c2c(NC(=O)Cc3ccccc3)sc3c2CCC(C)C3)cc1 (stereo not given),-0.648% (inactive)
5,COc1ccc(-n2ccnc(NCCc3ccc(Cl)cc3)c2=O)cc1OC,1.51% (inactive)
6,CC1=C(c2ccc(C)cc2)S(=O)(=O)NC1=NCCCN1CCN(c2cc(C)ccc2C)CC1,6.19% (inactive)
7,O=C(COc1ccc(NC(=O)c2ccccc2[N+](=O)[O-])cc1)c1ccc(F)cc1,3.67% (inactive)
8,O=C(CNC(=O)c1ccc(Br)o1)NCC1CCCO1 (stereo not given),0.969% (inactive)
9,Cc1cc(C)c(-c2n[nH]c3c2C(c2ccccc2F)N(CCO)C3=O)c(O)c1 (stereo not given),-0.0969% (inactive)
10,CN(Cc1ccccc1)C(=O)CCS(=O)(=O)c1cc(Br)cc2c1N(C(=O)C1CC1)CC2,0.148% (inactive)
11,CC(C)(C)c1ccc(Oc2ccc(N)cc2)cc1,5.93% (inactive)
12,CCn1cc(C(=O)OCC(=O)Nc2cc(C)cc(C)c2)c(=O)c2ccc(C)nc21,-2.27% (inactive)
13,Cc1ccc(C(=O)NCCSc2c(C)[nH]c3ccccc23)cc1C,2.99% (inactive)
14,Cc1ccc(C)c(CN2CCC(CNC(=O)Nc3ccc(C)c(F)c3)CC2)c1,26.2% (inactive)
15,Cc1ccc(-c2noc(CSc3nnnn3-c3ccccc3)n2)cc1,45.5% (active)
16,CC(=O)N1CCN(C(=O)c2cc(-c3ccc(Cl)s3)nc3ccccc23)CC1,-0.053% (inactive)
17,CN(c1ccccc1)S(=O)(=O)c1cccc(C(=O)NNC(=O)c2ccncc2)c1,0.604% (inactive)
18,Cc1cccc(NC(=O)c2ccc(F)c(S(=O)(=O)N(C)C3CCCCC3)c2)c1,0.598% (inactive)
19,O=C(NCCCN1CCOCC1)c1cc(-c2ccccc2F)no1,2.58% (inactive)
20,Cc1cccc(CN2CCC(CNC(=O)Nc3ccc(F)c(Cl)c3)CC2)c1,42.5% (active)
21,CCCOc1ccc(C(=O)Nc2ccc3oc(-c4cccc(Cl)c4Cl)nc3c2)cc1,1.7% (inactive)
22,CCc1ccc(C2CC(=O)c3c([nH]c(C(=O)OCc4ccc(C)cc4)c3C)C2)cc1 (stereo not given),3.18% (inactive)
23,Cc1nn(CCOc2ccccc2)c(=O)n1-c1ccccc1F,1.91% (inactive)

row,SMILES,activation
1,COC(=O)CN1C(=O)CSc2ccc(S(=O)(=O)Nc3cc(C)ccc3C)cc21,-2.48% (inactive)
2,C/C(=C/c1ccccc1)C(=O)N1CCN(c2ccccc2)CC1,0.356% (inactive)
3,C=C(Br)Cn1c(CCCC)nc2ccccc21,2.85% (inactive)
4,C=CCOc1cccc(C2C(C(=O)c3ccc(C)o3)=C(O)C(=O)N2c2nnc(C)s2)c1 (stereo not given),29.7% (inactive)
5,CCOC(=O)c1ccc(N2C(=O)c3n[nH]c(C)c3C2c2ccc(O)c(OC)c2)cc1 (stereo not given),0.253% (inactive)
6,Cc1cc(C)cc(NS(=O)(=O)c2ccc(-c3cc(C)no3)s2)c1,1.79% (inactive)
7,Cc1ccc(OC(=O)CSc2nnc(-c3cccs3)o2)cc1,1.31% (inactive)
8,Cc1ccc2[nH]c(=O)c(-c3nc4c(C)cccn4c3NCc3ccco3)cc2c1,1.97% (inactive)
9,CCc1ccccc1NC(=O)Cn1c(=O)n(CC2CCC(C(=O)NCCc3ccccc3)CC2)c(=O)c2ccccc21 (stereo not given),-1.58% (inactive)
10,COc1cc(CNC2CCCC2)c(Br)cc1OCc1ccccc1,42.3% (active)
11,COc1ccc(Cn2ccn(CC(=O)Nc3cc(C)ccc3C)c(=O)c2=O)cc1,18.9% (inactive)
12,COc1ccc(-n2c(=O)c3sc4ccccc4c3n(CC(=O)Nc3cccc(C)c3)c2=O)cc1,8.8% (inactive)
13,Cc1ccc(Cl)cc1NC(=O)/C(C#N)=C\c1cn(Cc2ccc(F)cc2)c2ccccc12,6.19% (inactive)
14,CCCS(=O)(=O)c1ncc(Cl)c(C(=O)Nc2scc(-c3ccccc3)c2C(=O)OCC)n1,5.24% (inactive)
15,Cc1nc(C(=O)Nc2ccc(Cl)cc2)sc1C1(C)CC(c2ccccc2)=NO1 (stereo not given),6.69% (inactive)
16,Cc1cc(OCC(=O)Nc2ncn[nH]2)c(C)c(C)c1Br,1.36% (inactive)
17,CCOC(=O)N1CCc2c(sc3c2c(=O)n(Cc2ccccc2)c(=O)n3CC(=O)Nc2cccc(C)c2)C1,47.3% (active)
18,Cc1cc(NC(=O)C2CCC(CNS(=O)(=O)c3ccc(Br)s3)CC2)ccc1Br (stereo not given),9.94% (inactive)
19,CCCc1cc(=O)n2[nH]c(NCc3ccc(CC)cc3)nc2n1,1.79% (inactive)
20,CCCCCn1c(=O)[nH]c2cc(C(=O)Nc3cc(C)cc(C)c3)ccc2c1=O,0.484% (inactive)
21,CCOc1ccccc1NC(=O)C1CCCN(S(=O)(=O)c2cn(C)cn2)C1 (stereo not given),-2.08% (inactive)
22,COC(=O)c1cc(S(=O)(=O)NCC2CCN(Cc3ccc(Cl)cc3)CC2)cn1C,35.7% (active)
23,COc1ccc(-c2ccc(CNCCCN3CCOCC3)o2)cc1Cl,3.69% (inactive)

row,SMILES,activation
1,CCCN(CCC)S(=O)(=O)c1ccc(C(=O)N2CC3CCC(CC3)C2)cc1,37.1% (active)
2,COC(=O)c1cc(S(=O)(=O)NC2CCN(Cc3ccccc3)CC2)cn1C,6.94% (inactive)
3,CC(NC(=O)c1cc(-c2ccccc2)on1)c1ccccc1 (stereo not given),94.3% (active)
4,CCOC(=O)/C(C#N)=C/c1ccc(N2CCN(Cc3ccccc3)CC2)cc1,46.5% (active)
5,Fc1ccccc1CCNc1nnnn1-c1ccccc1,5.56% (inactive)
6,Cc1cc(C)c2nc3nc(C)cc(C)c3c(N)c2c1,31% (active)
7,CN(C)CCCn1c(-c2ccc(Cl)cc2)csc1=Nc1ccccc1,39% (active)
8,CCN1CCN(CCNC(=O)c2ccc(/C=C3/Sc4ccccc4N(Cc4cccc(C)c4)C3=O)cc2)CC1,48.6% (active)
9,COc1cccc(C(=O)NC2=NC(c3ccc(N(C)C)cc3)CC(=O)N2)c1 (stereo not given),-0.763% (inactive)
10,CC1CCCN(c2cc3c(cc2F)c(=O)c(S(=O)(=O)c2cccc(Cl)c2)cn3Cc2ccccc2)C1 (stereo not given),-0.839% (inactive)
11,CCOC(=O)c1ccc(NC(=O)CCS(=O)(=O)c2ccc(C)cc2)cc1,1.55% (inactive)
12,Cc1ccc(CN2CCC(CNC(=O)c3cnn(-c4ccccc4Cl)c3C3CCN(C(=O)OC(C)(C)C)CC3)CC2)cc1,27.5% (inactive)
13,COc1cc(CN2CCC(n3nccc3NC(=O)CCCc3ccccc3)CC2)ccc1O,0.415% (inactive)
14,CC(NC(=S)Nc1ccc(OC(F)F)cc1)c1ccc(F)cc1 (stereo not given),41.7% (active)
15,Cc1ccc(-c2nnc3c4ccccc4c(C)nn23)cc1NC(=O)c1cccc(Br)c1,-0.644% (inactive)
16,COc1ccc(-c2nc3nc(C)cc(C)n3c2Nc2c(C)cccc2C)cc1,7.65% (inactive)
17,CCOc1ccc2nc(N3CCCC(C(=O)Nc4cc(C)ccc4C)C3)sc2c1 (stereo not given),-0.891% (inactive)
18,Cc1ccc(C)c(NC(=O)Cn2ccn(-c3ccc(F)cc3)c(=O)c2=O)c1,10.6% (inactive)
19,COc1ccc(CN2CCC(n3nccc3NC(=O)CCCc3ccccc3)CC2)cc1C,37.7% (active)
20,CCOC(=O)c1c(NC(=S)Nc2ccccc2)sc2c1CCN(C)C2,32.3% (active)
21,CCN(CC)c1ccc(NC(=O)Cn2nc3c(cc2=O)CCCC3)c(C)c1,-0.284% (inactive)
22,CC(C)(c1ccccc1)c1ccc(OCCN)cc1,63.3% (active)
23,CCN(CC)CCN(C(=O)c1ccc(N2C(=O)CCC2=O)cc1)c1nc2cc3c(cc2s1)OCO3,5.63% (inactive)

row,SMILES,activation
1,O=c1c(-c2ccc(Cl)cc2)[n+]([O-])c2ccccc2n1OCc1nc2ccccc2[nH]1,-0.955% (inactive)
2,O=C(NCCc1ccc(Cl)cc1)c1ccc2c(c1)N(Cc1ccc(F)cc1)C(=O)CS2,-1.03% (inactive)
3,O=C(Nc1ccc2c(c1)OCO2)c1cc(-c2cccc(Cl)c2)on1,-1.41% (inactive)
4,Cc1ccc(C)c(NC(=O)C2CCCN(S(=O)(=O)c3cn(C)cn3)C2)c1 (stereo not given),-0.383% (inactive)
5,CCN(CC)c1ccc(NC(=O)CN2CCN(CC(=O)Nc3ccc(Cl)cc3)CC2)cc1,2.48% (inactive)
6,Cc1cccc(NC(=S)NCCc2ccc(F)cc2)c1C,0.43% (inactive)
7,COc1ccc(S(=O)(=O)c2c(Nc3ccc(C)cc3)sc(C(=O)c3ccc(C)cc3)c2N)cc1,56.2% (active)
8,N#C/C=C(/c1ccc(F)cc1)N1CCOCC1,5.96% (inactive)
9,Cc1ccc(C)c(N2C(=O)N(Cc3c(F)cccc3Cl)c3ccccc3S2(=O)=O)c1,5.6% (inactive)
10,CCCn1nc(C(=O)N2CCCc3ccccc32)c2ccccc2c1=O,0.113% (inactive)
11,COCC(C)NS(=O)(=O)c1ccc(N2CCCCS2(=O)=O)cc1 (stereo not given),3.35% (inactive)
12,C/C(=N\NC(N)=S)c1ccncc1,0.713% (inactive)
13,O=C(NCC(c1ccc2c(c1)OCO2)N1CCN(c2ccccc2)CC1)C(=O)Nc1ccccc1F (stereo not given),1.27% (inactive)
14,Cc1ccc(Cl)cc1N1CCN(C(=O)c2cnc3c(-c4ccc(F)cc4)c(C)nn3c2C)CC1,1.96% (inactive)
15,CN(C)CCCNC(=S)N1CCN(c2nc(-c3ccccc3)cs2)CC1,32.3% (active)
16,COc1cc(CNC2CCCCC2)c(Br)cc1OC1CCCC1,10.2% (inactive)
17,CCOC(=O)c1c(C)oc2nc(C)nc(N3CCN(c4ccc(OC)cc4)CC3)c12,0.866% (inactive)
18,Fc1ccccc1Cn1cnc(NC(=S)NCCc2ccccc2)n1,1.4% (inactive)
19,COc1ccccc1NC(=O)c1sc2nc(C)c(C(=O)Nc3ccc(Cl)cc3)c(-c3ccc(Br)cc3)c2c1N,48.4% (active)
20,Cc1cc(OCC(=O)NCC2(N(C)C)CCCCC2)cc(C)c1Cl,9.34% (inactive)
21,CCCN(CCC)c1nc2c(C)cccn2c(=O)c1/C=C1/SC(=S)N(Cc2ccco2)C1=O,48.8% (active)
